28 compounds from PubChem BioAssay (NCATS) can be followed below.

Several values for one entry are separate records, joined by “and”; a condition that tells them apart may be missing. Identical values can stand only once. Inconclusive results are not listed. Activity calls are given as the source filed them. Calls follow the shape of the dose curve; as a rule, active = well fitted curve in the direction sought with a large enough effect; inconclusive = small, poorly fitted or top-dose-only effect, or another doubt; inactive = no such curve, though single readings can be large; an effect the other way counts as inactive or inconclusive.

Experiment [1] relates to Zika virus NS2B-NS3 protease. As to the kind of experiment: Primary screen GU AMC qHTS for Zika virus inhibitors (AID 1347154). Also: nearly all actives have a fitted effect of over 70% in size. Also: potency is read from the fitted curve at half-maximal effect. The method, boiled down: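 Unlinked Zika NS2B hydrophilic domain–NS3 protease complex at 25 nM in 10 mM Tris-HCl pH 8.0, 0.01% Tween 20, with an AMC peptide substrate. Fluorescence change (340/450 nm) over 15 min at room temperature, normalized to controls, fitted to 4-parameter Hill.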
A general note: In qHTS, concentration-response curves come from the screen itself.

The test system of experiment [2] is Zika virus NS2B-NS3 protease (linked construct). As to the kind of experiment: Confirmatory screen NINDS AMC qHTS for Zika virus inhibitors (AID 1347152). Also: nearly all actives have a fitted effect of over 70% in size. Also: potency is read from the fitted curve at half-maximal effect. The method, boiled down: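 Enzyme (1 nM, linked construct) was preincubated with compound for 15 minutes at room temperature in 10 mM Tris-HCl pH 8.0 with 0.01% Tween 20. Bz-Nle-Lys-Arg-Arg-AMC was then added to 10 microM, and AMC fluorescence was recorded immediately and after 15 minutes.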

Experiment [3] deals with Zika virus NS2B-NS3 protease (unlinked complex). Briefly: Confirmatory screen GU AMC qHTS for Zika virus inhibitors (AID 1347153). Also: nearly all actives have a fitted effect of over 70% in size.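 As to Potency: enzyme at 25 nM with substrate at 10 µM below its Km of 18.3 µM; potency is read from the fitted curve at half-maximal effect.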 In a few lines: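 Fluorescence change (ex 340/em 450 nm) over 15 min, ~20% substrate conversion, normalized to no-inhibitor and no-enzyme controls, then Hill-fitted. Unlinked protease at 25 nM; AMC peptide 10 µM.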
The nature of experiment [4]: Confirmatory screen NINDS Rhodamine qHTS for Zika virus inhibitors (AID 1347161). Also: nearly all actives have a fitted effect of over 60% in size. Also: potency is read from the fitted curve at half-maximal effect. The method, boiled down: (§1)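 Kinetic fluorescence (Ex 480 nm, Em 540 nm) over 15 min with 1.5 microM Rhodamine110 peptide and 25 nM linked protease.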
Experiment [5] is described as follows: ZIKV-mCherry secondary qHTS for Zika virus inhibitors (AID 1347158). Also: potency is read from the fitted curve at half-maximal effect. The method, boiled down:
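Vero cells, 5,000/well, plated overnight at 37 °C, then compound added and infected with recombinant ZIKV-mCherry at MOI 1 for 48-72 h. PFA-fixed, Hoechst nuclear stain, high-content imaging; cells with mCherry intensity above 450 RFU scored infected, reported as percent infection.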

Experiment [6] concerns Zika virus NS2B-NS3 protease (linked). Briefly: 384 well plate NINDS AMC confirmatory qHTS for Zika virus inhibitors (AID 1347163). Also: nearly all actives have a fitted effect of over 50% in size. Also: potency is read from the fitted curve at half-maximal effect. The method, boiled down:
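Linked protease 5/30/60 nM final; cpds up to 1 mM final, ~15 min preinc. Substrate Ac-VKTGKR-AMC 30 microM final. RT, dark, 25 min; FI ex 355/em 460; normalized to no-enzyme/no-inhibitor ctrls.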

For experiment [7], the system named is Zika virus NS2B-NS3 protease (linked construct). Briefly: 384 well plate NINDS Rhodamine confirmatory qHTS for Zika virus inhibitors (AID 1347164).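 Also: fluorescence from protease cleavage of Ac-LKRR-rhodamine 110 substrate; nearly all actives have a fitted effect of over 65% in size.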 Also: potency is read from the fitted curve at half-maximal effect. In a few lines:
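Enzyme (final 5/30/60 nM) + cpd (DMSO), ~15 min; add Ac-LKRR-Rd 10 microM final; 25 min RT, dark; FI ex 485/em 538; normalized to no-enzyme, no-inhibitor ctrls; aprotinin intraplate ctrl.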

Experiment [8] in a line: Confirmatory screen GU Rhodamine qHTS for Zika virus inhibitors qHTS (AID 1347157). Also: potency is read from the fitted curve at half-maximal effect; nearly all actives have a fitted effect of over 70% in size. The following applies: purified enzyme assay, Rhodamine110 substrate fluorescence, 15 min. The method, boiled down:
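Buffer 10 mM Tris-HCl pH 8.0, 0.01% Tween 20. Unlinked protease 25 nM; compound preincubation 15 min, RT, protected from light. Substrate Rhod110, 1.5 microM; ~15% conversion in 15 min.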

Experiment [9] concerns Zika virus NS2B-NS3 protease (unlinked complex). As to the kind of experiment: Primary screen GU Rhodamine qHTS for Zika virus inhibitors: Unlinked NS2B-NS3 protease assay (AID 1347159). Also: potency is read from the fitted curve at half-maximal effect; nearly all actives have a fitted effect of over 60% in size. The method, boiled down:
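A qHTS format was used, with compound concentrations ranging up to 114 microM. Each compound was preincubated with 25 nM NS2B-NS3 protease, and the substrate was then added at 1.5 microM. Curves were fitted with a 4-parameter Hill model.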

The subject of experiment [10] is Zika virus NS2B-NS3 protease (linked construct). As to the kind of experiment: Primary screen NINDS Rhodamine qHTS for Zika virus inhibitors (AID 1347160). Also: potency is read from the fitted curve at half-maximal effect; nearly all actives have a fitted effect of over 55% in size. The method, boiled down: as §1
A short description of experiment [11]: qHTS of pediatric cancer cell lines to identify multiple opportunities for drug repurposing: Confirmatory screen for Rh18 cells (AID 1347125). Also: nearly all actives have a fitted effect of over 55% in size. In a few lines:
(§2)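 Viability after 48 h compound treatment at 37C, 500-1,000 cells/well, read as ATP luminescence with CellTiter-Glo. Primary screens used 11-point (MIPE, 0.78 nM-46 µM) or 8-point (NPC, 0.59 nM-46 µM) final concentrations; follow-up screens used 11-point dilutions.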

Experiment [12] relates to Zika virus NS2B-NS3 protease (unlinked). As to the kind of experiment: Optimization of GU AMC qHTS for Zika virus inhibitors: Unlinked NS2B-NS3 protease assay (AID 1347151). Also: series mostly up to about 52 µM; nearly all actives have a fitted effect of over 80% in size. The method, boiled down:
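Unlinked protease (25 nM final); buffer 10 mM Tris-HCl pH 8.0 + 0.01% Tween 20; AMC substrate; 15 min RT, dark; Δfluorescence normalized to no-inhibitor/no-enzyme controls; 4-parameter Hill fit.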

The target in the next experiment is Furin (Homo sapiens) (UniProt P09958). As to the kind of experiment: Furin counterscreen qHTS for Zika virus inhibitors (AID 1347149). Also: nearly all actives have a fitted effect of over 70% in size. Also: potency is read from the fitted curve at half-maximal effect. The method, boiled down:
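Fluorogenic cleavage of BOC-RVRR-AMC (2 microM final, Km ~15 µM) was monitored (ex 340, em 450 nm) at 37C after 15 min RT preincubation of 5 nM furin with compounds in HEPES pH 7.0 buffer with CaCl2 and Triton X-100. Percent inhibition was fitted to a 4-parameter Hill curve.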
For orientation: Counterscreens check selectivity or assay interference.

Experiment [13] can be described thus: qHTS of pediatric cancer cell lines to identify multiple opportunities for drug repurposing: Confirmatory screen for Saos-2 cells (AID 1347127). Also: potency is read from the fitted curve at half-maximal effect; nearly all actives have a fitted effect of over 60% in size. The method, boiled down:
as §2

A short description of experiment [14]: qHTS of pediatric cancer cell lines to identify multiple opportunities for drug repurposing: Confirmatory screen for Rh30 cells (AID 1347126). Also: nearly all actives have a fitted effect of over 55% in size. In a few lines:
as §2

Chain of Furin (Homo sapiens) (P09958 whole entry, looked up): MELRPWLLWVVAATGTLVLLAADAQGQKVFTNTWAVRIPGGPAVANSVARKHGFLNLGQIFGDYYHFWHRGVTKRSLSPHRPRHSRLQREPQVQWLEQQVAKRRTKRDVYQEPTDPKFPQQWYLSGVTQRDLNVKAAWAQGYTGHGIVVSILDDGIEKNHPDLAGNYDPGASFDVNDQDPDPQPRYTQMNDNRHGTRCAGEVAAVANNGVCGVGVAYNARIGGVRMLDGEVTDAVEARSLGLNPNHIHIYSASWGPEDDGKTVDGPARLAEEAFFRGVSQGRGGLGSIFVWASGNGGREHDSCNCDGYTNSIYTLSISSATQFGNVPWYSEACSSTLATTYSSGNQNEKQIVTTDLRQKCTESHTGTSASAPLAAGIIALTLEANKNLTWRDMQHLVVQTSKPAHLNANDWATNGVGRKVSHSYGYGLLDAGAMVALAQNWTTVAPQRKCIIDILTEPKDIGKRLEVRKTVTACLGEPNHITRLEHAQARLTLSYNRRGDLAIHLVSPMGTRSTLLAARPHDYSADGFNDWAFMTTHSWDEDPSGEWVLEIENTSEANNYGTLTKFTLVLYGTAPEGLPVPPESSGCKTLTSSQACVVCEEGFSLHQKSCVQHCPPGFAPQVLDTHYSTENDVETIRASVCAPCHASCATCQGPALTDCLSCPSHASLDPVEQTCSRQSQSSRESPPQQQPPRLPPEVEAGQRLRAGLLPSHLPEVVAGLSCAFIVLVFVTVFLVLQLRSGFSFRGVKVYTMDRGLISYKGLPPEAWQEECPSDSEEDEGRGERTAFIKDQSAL

Consider `CC(=O)O[C@]1(C(C)=O)CC[C@H]2[C@@H]3C=C(C)C4=CC(=O)CC[C@]4(C)[C@@H]3CC[C@@]21C`, for which, in experiment [1], the Potency entry was “inactive”.

As for `CCc1c(O)cc(O)c(C(=O)c2ccc(OCCN3CCOCC3)c(OC)c2)c1CC(=O)N(CCOC)CCOC`, the Potency result in experiment [1] is “inactive”.

In the case of `C[C@H](CCC(=O)O)[C@H]1CCC2C3C[C@H](O)[C@@H]4C[C@H](O)CC[C@]4(C)C3CC[C@@]21C` (stereo partly drawn), the Potency result in [1] was “inactive”.

For `C[C@@H](NCc1cc2ccccc2[nH]1)c1cccc2ccccc12`, the Potency result in [2], in experiment [3] and in experiment [4] was “inactive” each time.

As for `CC(=O)OCC(=O)[C@@]1(O)CC[C@H]2[C@@H]3CCC4=CC(=O)CC[C@]4(C)[C@@H]3C(=O)C[C@@]21C`, the Potency entry in experiment [1] is “inactive”.

For the compound `NC(=NCCCCCCN=C(N)N=C(N)Nc1ccc(Cl)cc1)N=C(N)Nc1ccc(Cl)cc1`, the Potency entry in experiment [1] is “inactive”.

With `Cn1cc(C[C@@H](N)C(=O)O)c2ccccc21`, the Potency entry in [1] was “inactive”.

Consider `Cc1ccc(-n2[nH]c(C)c(N=Nc3cccc(-c4cccc(C(=O)O)c4)c3O)c2=O)cc1C`, for which the Potency is 15.2 µM (active) in [3]; 19.2 µM (active) in experiment [1]; 2.21 µM (active) in experiment [4]; 178 µM (active) in [6]; 7.94 µM (active) in [7]. Also, the Potency result in experiment [5] was “inactive”.

Turning to `CC(C)c1cc(C(C)C)c(CC(=O)NS(=O)(=O)Oc2c(C(C)C)cccc2C(C)C)c(C(C)C)c1`, the Potency in [2] is 7.84 µM (active); in experiment [3], 11.1 µM (active); in experiment [8], 2.21 µM (active); in experiment [5], 3.16 µM (active); in experiment [9] it was 3.16 µM (active); in experiment [10] it was 3.16 µM (active). Also, the Potency in [4] is 2.21 µM (active); in [6], 3.16 µM (active). Also, in [7], the Potency result is “inactive”.

`Cn1c(Nc2ccc(C(F)(F)F)cc2)nc2cc(Oc3ccnc(-c4ncc(C(F)(F)F)[nH]4)c3)ccc21`: the Potency entry in [11] and in experiment [1] was “inactive” throughout.

Regarding `CCCCCCCCc1ccc(CCC(N)(CO)CO)cc1`, the result in experiment [12] was inactive. Moreover, the Potency result in experiment [2], in experiment [3], in experiment [1], in [5], in experiment [4] and in experiment [7] was “inactive” in each case. Moreover, the Potency in [6] is 70.8 µM (active).

With `C=CC1=C(C(=O)O)N2C(=O)[C@@H](NC(=O)C(=NO)c3csc(N)n3)[C@H]2SC1`, the Potency result in experiment [1] is “inactive”.

Regarding `C[C@@H]1[C@H](C)CC[C@]2(C(=O)O)CC[C@]3(C)C(=CC[C@@H]4[C@@]5(C)C[C@@H](O)[C@H](O)[C@@](C)(CO)[C@H]5CC[C@]43C)[C@@H]12`, the Potency entry in experiment [1] was “inactive”.

On to `CCCCCCCCCCCCc1ccc(S(=O)(=O)Nc2nncs2)cc1`, for which, in experiment [1], the Potency entry is “inactive”.

As for `C[C@H]1COc2c(N3CCN(C)CC3)c(F)cc3c(=O)c(C(=O)O)cn1c23`, the Potency is 24.1 µM (active) in the experiment with Furin (Homo sapiens); 24.1 µM (active) in [2]; 27.1 µM (active) and 10.6 µM (active) in [1].

Regarding `CC(=O)OCC(=O)[C@@]12N=C(C)O[C@H]1C[C@H]1[C@@H]3CCC4=CC(=O)C=C[C@]4(C)[C@@H]3[C@@H](O)C[C@@]12C`, the Potency entry in experiment [1] is “inactive”.

Turning to `NC1=N[C@H]2[C@H](CS[C@H]2CCCCC(=O)O)N1`, in experiment [1], the Potency result was “inactive”.

Consider `N#Cc1cc(NC(=O)Nc2nnc(-c3ccncc3)s2)ccc1-c1cn[nH]c1`, for which, in experiment [1], the Potency result was “inactive”.

Consider `O=c1ccn([C@@H]2O[C@H](CO)[C@H](O)[C@@H]2F)c(=O)[nH]1`, for which the Potency entry in experiment [1] is “inactive”.

Turning to `COc1ccc(C[C@@H](C)[C@@H](C)Cc2ccc(OC)c(OC)c2)cc1OC`, the Potency result in experiment [11] and in [1] was “inactive” in each case.

Turning to `CCN(C(=O)c1c(O)c2c(Cl)cccc2n(C)c1=O)c1ccccc1`, in experiment [1], the Potency result is “inactive”.

Regarding `COc1ccc(S(=O)(=O)Nc2cc(-c3c(O)ccc4ccccc34)c(O)c3ccccc23)cc1`, the Potency entry (with Furin (Homo sapiens); in experiment [5]) was “inactive” each time. For the same compound, the Potency in [2] was 19.2 µM (active); in experiment [3], 24.1 µM (active); in experiment [1] it was 24.1 µM (active); in [4], 8.77 µM (active); in experiment [6], 31.6 µM (active); in experiment [7], 44.7 µM (active).

Regarding `O=C1NC(=O)[C@@H](c2cn3c4c(cccc24)CCC3)[C@H]1c1c[nH]c2ccccc12`, the Potency in [13] is 0.928 µM (active). In addition, the Potency entry in experiment [1] is “inactive”.

For the compound `CCCCCCCN(CC)CCCC(O)c1ccc(NS(C)(=O)=O)cc1` (stereo not drawn), the Potency in [1] was 24.1 µM (active).

Turning to `CN(CC(=O)N(Cc1ccc(C2CCCCC2)cc1)c1ccc(C(=O)O)c(O)c1)S(=O)(=O)c1c(F)c(F)c(F)c(F)c1F`, the Potency entry in experiment [14] was “inactive”. Moreover, the Potency in experiment [13] is 26.1 µM (active).

For `C[C@H]1C[C@H]2[C@@H]3CCC4=CC(=O)C=C[C@]4(C)[C@@H]3C(=O)C[C@]2(C)[C@@]1(O)C(=O)CO`, in experiment [1], the Potency entry was “inactive”.

In the case of `CN(C)CC(=O)N1CCC(c2ccc(NC(=O)c3ncc(C#N)[nH]3)c(C3=CCCCC3)c2)CC1`, the results for the Potency in [8] and in experiment [4] were 12.4 µM (active) and 9.87 µM (active), respectively.

In the case of `O=c1c(O)c(-c2ccc(O)c(O)c2)oc2cc(O)ccc12`, the results for the Potency in [8], in [4] and in experiment [7] were 44.7 µM (active), 44.7 µM (active) and 316 µM (active), respectively. Besides, the Potency entry in [5] and in [6] was “inactive” in each case.
